Laboratory results published in PubChem BioAssay AID720706 (Broad Institute, 2013).
Screen size: about 350,000 compounds; about 5,500 (1.6%) were called active.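 How the source made its calls: active means significant combined selectivity score with lowered wild-type GFP, culture density cut under 30%, mutant RFP and density less affected; inactive means any of these conditions unmet.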 Many of the other results were omitted from the sample, so actives are more common in it than they were.

Assay: reduced GFP signal of wild-type E. coli, primary screen, bacterial rRNA inhibitor project, GFP/RFP fluorescence, OD600, single point (AID 720706)
Details: E. coli WT GFP vs humanized-ribosome RFP mutants, 24 h; GFP signal change (wild-type ribosome): stronger effect = lower value, DMSO median 0, no signal -100; OD600 change: measured here: OD600 growth, DMSO median 0, no signal -100; RFP signal change: measured here: RFP humanized mutant strains, DMSO median 0, no signal -100, concentration not given here

| SMILES | GFP signal change (wild-type ribosome) | OD600 change | RFP signal change |
| --- | --- | --- | --- |
| CCCNC(=O)N(C)C[C@H]1Oc2ncc(-c3ccccc3F)cc2C(=O)N([C@@H](C)CO)C[C@H]1C | -0.164% (inactive) | 9.97% | 0.69% |
| CN1C(=O)c2cc(NC(=O)c3ccccc3)ccc2OC[C@@H]2O[C@@H](CC(=O)NC3CCCC3)CC[C@H]21 | 0.592% (inactive) | 4.01% | 0.386% |
| Cc1noc(C)c1COc1ccc(C(=O)NCCOc2ccccc2)cc1 | -5.24% (inactive) | -2.29% | -0.784% |
| Cc1noc(C)c1S(=O)(=O)N(C)C[C@H]1OCCCC[C@H](C)Oc2ccc(NC(=O)c3ccccc3)cc2C(=O)N([C@@H](C)CO)C[C@H]1C | -1% (inactive) | -0.308% | 2.4% |
| COc1ccc(NC(=O)Nc2ccc3c(c2)C(=O)N([C@@H](C)CO)C[C@@H](C)[C@@H](CN(C)Cc2ccncc2)OCCCC[C@@H](C)O3)cc1 | -3.01% (inactive) | -5.38% | 9.15% |
| c1ccc(COc2nsnc2N2CCOCC2)cc1 | 0.165% (inactive) | -14.3% | -6.39% |
| CC(CN1CCOCC1)OC(=O)c1ccc(C(C)(C)C)cc1 (stereo not drawn) | -5.42% (inactive) | -0.13% | 2.33% |
| Cc1cccc(-c2ccc([C@@H]3[C@@H](CO)N4CCCCN(S(=O)(=O)c5cccs5)C[C@H]34)cc2)c1 | -37.8% (active) | -24.1% | -1.67% |
| Cc1ccc(S(=O)(=O)N(C)C[C@@H]2Oc3c(NS(=O)(=O)c4ccc(F)cc4)cccc3C(=O)N([C@@H](C)CO)C[C@H]2C)cc1 | -1.93% (inactive) | 3.45% | 0.647% |
| Cc1nn(-c2ccc(F)cc2)c(Cl)c1/C=C(/CCC(=O)O)c1nc2ccccc2s1 | -52.2% (inactive) | -75.8% | -17.8% |
| CCCNC(=O)N1[C@H](CO)[C@H]2c3ccccc3N(C(=O)Nc3cccc(Cl)c3)C[C@H]21 | -57.4% (inactive) | -71.6% | -12.8% |
| O=C(CSc1nnnn1-c1ccc(O)cc1)c1ccc(F)cc1 | -23.8% (inactive) | -18.1% | -2.43% |
| CCCNC(=O)N1CC2(CN(C(=O)C3CCCCC3)C2)c2c([nH]c3cc(OC)ccc23)[C@@H]1CO | -0.587% (inactive) | -2.63% | -0.961% |
| CNC[C@H]1Oc2ccccc2CC(=O)N(C)C[C@H]1C | 1.46% (inactive) | 4.75% | -1.05% |
| O=C(C[C@H]1CC[C@@H]2[C@H](COC[C@@H](O)CN2Cc2cccc(-c3ccncc3)c2)O1)N1CCOCC1 | -1.04% (inactive) | 0.357% | -4.81% |
| O=S1(=O)CC(N2CCN(Cc3ccccc3F)CC2)CN1Cc1cn(Cc2ccccc2)nn1 (stereo not drawn) | 15% (inactive) | 11.5% | 0.47% |
| COc1ccc(CCNC(=O)CN(c2ccccc2)S(C)(=O)=O)cc1 | 4.81% (inactive) | 11.8% | 2.52% |
| C[C@@H]1CCCCO[C@H](CN(C)S(=O)(=O)c2cccs2)[C@H](C)CN([C@H](C)CO)C(=O)c2cc(NC(=O)c3ccccc3)ccc2O1 | 0.541% (inactive) | -5.5% | 4.83% |
| CNC[C@@H]1Oc2ccc(NS(=O)(=O)c3c(C)noc3C)cc2CC(=O)N([C@@H](C)CO)C[C@@H]1C | 1.9% (inactive) | 3.17% | 1.62% |
| C[C@@H]1CN([C@H](C)CO)C(=O)c2c(c3ccccc3n2C)-c2ccccc2CO[C@@H]1CN(C)Cc1ccccc1C(F)(F)F | 3.48% (inactive) | -2.02% | -4.51% |
| Cc1cccc(OCCC(=O)Nc2ccccc2C(N)=O)c1 | -0.179% (inactive) | -10.5% | 0.55% |

| SMILES | GFP signal change (wild-type ribosome) | OD600 change | RFP signal change |
| --- | --- | --- | --- |
| Cc1c(CCC(=O)O)c(=O)oc2cc3occ(-c4ccccc4)c3cc12 | -41.8% (active) | -27.4% | -8.24% |
| CCCNC(=O)N(C)C[C@@H]1Oc2ncc(-c3cccc(C#N)c3)cc2C(=O)N([C@@H](C)CO)C[C@@H]1C | 5.65% (inactive) | 14.1% | -4.23% |
| CCCc1cc(=O)oc2cc(OCC(=O)Nc3ccc(CN4CCOCC4)cc3)c(Cl)cc12 | 0.107% (inactive) | 0.304% | -1.17% |
| CC(C)(C)c1ccc(Oc2ccc(N)cc2)cc1 | -34% (active) | -27.1% | -4.06% |
| Cc1ccc(N2C(=O)S/C(=C/c3cn(C)c4ccccc34)C2=O)cc1 | 5.23% (inactive) | 9.33% | 6.02% |
| CCN(CC)CCOCCOc1ccc(Cl)c2ccccc12 | -15.6% (inactive) | -34.8% | 10.8% |
| COc1cnc(-c2ccccn2)nc1Oc1ccc(C(C)(C)C)cc1 | -55.5% (inactive) | -80% | -19.6% |
| C[C@@H]1CN([C@H](C)CO)C(=O)c2ccccc2-c2ccccc2CO[C@H]1CN(C)S(=O)(=O)c1ccsc1 | -0.618% (inactive) | -1.1% | -2.79% |
| O=C(NNC(=S)NC1CC2CCC1C2)c1ccc(Cl)cc1 (stereo not drawn) | -24.6% (active) | -6.95% | -4.4% |
| Cc1c(-c2ccccc2)n[nH]c1C(=O)N=Nc1c(O)[nH]c2ccccc12 | -5.9% (inactive) | -4.62% | 2.09% |
| COc1ccccc1C1/C(=C(/O)c2ccc(C)cc2)C(=O)C(=O)N1Cc1ccco1 (stereo not drawn) | 6.88% (inactive) | 7.9% | 1.73% |
| CO[C@@H]1CN(C)C(=O)c2cc(NC(=O)C3CCCC3)ccc2OC[C@@H](C)N(C(=O)Nc2ccc(C(F)(F)F)cc2)C[C@H]1C | -37.8% (active) | -17.8% | -5.86% |
| Cc1cc(C)n(S(=O)(=O)c2cccc([N+](=O)[O-])c2)n1 | 5.54% (inactive) | 9.05% | 1.61% |
| CN(CCOc1ccc(CC2SC(=O)NC2=O)cc1)c1ccccn1 (stereo not drawn) | -18.5% (active) | -19.1% | 5.83% |
| CCc1ccc2nc(N(CCCN(C)C)C(=O)c3ccc4c(c3)OCCO4)sc2c1 | -22.5% (active) | -7.47% | 6.9% |
| OC[C@@H]1CN(Cc2cccs2)C[C@H](n2cnc3c(NC4CCCC4)ncnc32)O1 | -2.42% (inactive) | -4.54% | 4.82% |
| O=C(C[C@@H]1C[C@H]2c3cc(NS(=O)(=O)c4ccc(F)cc4)ccc3O[C@H]2[C@H](CO)O1)NCCc1ccccc1 | 0.771% (inactive) | -17.4% | 2.06% |
| CC(C)(C)NC(=O)NC(=O)CN1CCC(Cc2ccccc2)CC1 | -31.9% (active) | -22.7% | -1.62% |
| Cc1cccc(C)c1NC(=O)CNC(=O)Cc1ccc(Br)cc1 | 8.56% (inactive) | 16.5% | -1.39% |
| CCN(CC(=O)NCc1ccc(F)cc1)S(=O)(=O)c1ccc(Cl)s1 | -6.72% (inactive) | -25.1% | -2.95% |
